Pf Dd2 growth = blocks in vitro growth of P. falciparum Dd2 | P. falciparum Dd2 growth, SYBR Green, 72 h | Potency, µM (series often up to 28.9 µM), for the others: at the highest dose activity, negative = inhibition, actives largely listed as inhibitors | 4.3% of 120,000 active | AID 1347417; active = well fitted inhibition curve with a large enough effect;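 also: plate controls were DMSO vehicle for no effect and reference drug for full effect; nearly all actives have a fitted effect of over 65% in size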
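Infected erythrocytes (Dd2, 0.3% parasitemia, 2.5% hematocrit final) are added to compound in RPMI-1640/Albumax II medium, grown 72 h at 37C in low oxygen, then lysed with saponin/Triton-X containing SYBR Green and read by fluorescence.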
* marks the source's active call; other numbers are inactive results; i = inactive; [ ] = another dose, or the depositor's remark. The full list was thinned out, with hits kept by preference. Potency is read from the fitted curve at half-maximal effect.

SMILES | Pf Dd2 growth
Cc1nc2c(c(-c3ccc(O)cc3)n1)CN(CC1CC1)CC2 | i
COCCN1C(=O)c2cccn2CC1CNC(=O)NCc1ccccc1 (stereo not drawn) | -1.4%
N#Cc1ccc(O[C@@H]2CCOC[C@H]2NC(=O)CN2CCOC2=O)cc1 | -3.4%
CCc1ccc2oc(-c3cccc(NC(=O)c4ccc(N5CCC(C)CC5)c([N+](=O)[O-])c4)c3)nc2c1 | 7.94µM*
Cc1cccc(S(=O)(=O)N2CCC(Oc3ncccc3C(=O)N3CCOCC3)C2)c1 (stereo not drawn) | 25.6%
O=C(NC1CCN(C(=O)N2CC3CC(C2)[C@H]2CCCC(=O)N2C3)CC1)c1cccs1 (stereo partly drawn) | -0.6%
Cc1nc(C)c(C(=O)N2CCC(c3noc(-c4ccccn4)n3)C2)s1 (stereo not drawn) | 14.1%[5.79 µM]
Cc1[nH]c2ccccc2c1CN1CCc2nc(N3CCOCC3)[nH]c(=O)c2CC1 | i[5.79 µM]
Cc1ccc(Cc2c(C)nc3c(-c4ccccc4)c(C)[nH]n3c2=O)cc1 | -19.9%
COc1cccc(CC(=O)N2CC(c3nnc(-c4ccncc4)o3)C3(CCOCC3)C2)c1 (stereo not drawn) | i
CCc1cccc2c(C(CC(=O)N3CCCC3)c3cccc(Cl)c3)c[nH]c12 (stereo not drawn) | -2.9%
Cc1ccc(S(=O)(=O)N2CC[C@H](c3n[nH]c(C)n3)[C@H](NC(=O)CN(C)C)C2)cc1 | -23.0%
COc1ccc(C(=O)/C=C/c2cn(CC(O)CN(CC(C)C)CC(C)C)c3ccccc23)cc1 (stereo not drawn) | 3.16µM*
Cc1cc(OCC(=O)c2ccc3c(c2)N(CC(=O)NCC2CC2)C(=O)CO3)ccc1Cl | -2.6%
O=C(NC1CCN(c2ccc(F)cc2)C1=O)c1ccc(Cl)s1 (stereo not drawn) | i
CCc1ccccc1NC(=O)Cn1nc2n(c1=O)CCCC2 | -6.0%
Cn1c(SCC(=O)Nc2ccccc2F)nc2c([nH]c3ccccc32)c1=O | i
CNC(=O)N1CCC(C2CCN(S(=O)(=O)c3cnc[nH]3)C2)CC1 (stereo not drawn) | -22.4%
COc1ccc(Nc2cnc3ccc(-c4ccccc4OC)nn23)cc1OC | -3.7%[44.1 µM]
Cc1ccc2nc(-c3ccncc3)c(Nc3ccccc3C)n2c1 | -22.4%
COc1ccc(CC(=O)N2CCc3cc(OC)c(OC)cc3C2COc2cc(C)cc(C)c2)cc1OC (stereo not drawn) | 3.98µM*
CC1CCCN(Cc2c(O)ccc3c(=O)c(-c4ccccc4Cl)c(C(F)(F)F)oc23)C1 (stereo not drawn) | 0.891µM*
O=C1c2c(nc(COc3ccc(F)cc3F)n2Cc2ccccc2)NCCN1CC1CC1 | -14.2%[44.1 µM]
CN1CCCCCCN(C(=O)c2ccnn2C)[C@H]2CCC[C@H]2C1=O | 2.1%
Cc1ccc(C(=O)N2CCCN(S(C)(=O)=O)C(c3ccccc3)CC(=O)NCC2)cn1 (stereo not drawn) | -9.0%
SMILES | Pf Dd2 growth
COCCOc1ccc2c(n1)CCN(C(=O)Cc1cccc(OC)c1)C2 | -23.5%
O=C(/C=C/c1cn(CC(O)CN2CCCCCC2)c2ccccc12)c1ccccc1 (stereo not drawn) | 10µM*
COc1ccc(C(=O)N2CCCCCCNC(=O)[C@@H]3CCC[C@@H]32)cn1 | 14.5%
CCOC(=O)c1c(NC(=O)c2ccc(Br)cc2)sc2c1CCCC2 | 1.4%
Cc1ccc(-c2noc(C3CCN(C(=O)CC(C)C)CC3)n2)nn1 | -4.6%
CCc1cccc2c(C(CC(=O)NCCOC)c3ccc(OC)c(OC)c3)c[nH]c12 (stereo not drawn) | -19.6%
Cc1ccc(C)c(OCCn2cc(C(=O)c3ccco3)c3ccccc32)c1 | 1µM*
CCCCOc1ccc(C(=O)N2CCN(CCc3ccccn3)CC2)cc1 | 47.8%
O=C(c1ccc(Br)o1)N1CCC(n2cnnc2C2CC2)CC1 | -13.1%
COc1ccc(CCNC(=O)c2c[nH]n3c(=O)c(Cc4ccccc4Cl)c(C)nc23)cc1OC | 10µM*
Cc1cccc(C(=O)N2CCc3cc(CNC(=O)c4ccc(Br)o4)ccc32)c1 | 1.26µM*
O=C(c1cccc(Cl)c1)N1CCN(CCc2ccccn2)CC1 | 55.2%
COCCn1c(=O)c2c(n1Cc1ccccc1)CN(Cc1ccc(C(C)C)cc1)CC2 | -10.5%[44.1 µM]
O=C1CO[C@H]2CN(Cc3ccc4c(c3)OCO4)C[C@H]2N1Cc1ccccn1 | i
CC(C)C(=O)N1Cc2ccccc2CC2(CCCN2C)C1 (stereo not drawn) | 10µM*
O=C(c1ccc(Cl)cc1)N1CC2(CCN(C3COC3)CC2)Cc2ccccc21 | 10.2%
O=C(NCc1ccoc1)c1ccc2nc(-c3ccc(F)cc3)cn2c1 | -7.7%
CC(=O)N1CCN([C@H]2[C@@H]3OC[C@@H](O3)[C@@H](NCc3cnc4ccccc4c3)[C@@H]2O)CC1 | 16.7%[44.1 µM]
CCC(=O)N1CCc2cc(CNS(=O)(=O)c3cccs3)ccc21 | -8.9%

Screening data deposited in PubChem by National Center for Advancing Translational Sciences (NCATS).
